The list is not random: actives were taken first. Their share in the collection is about 6.6%.
SW480 rerep: A quantitative high throughput screen for small molecules that induce DNA re-replication in SW480 colon adenocarcinoma cells; Potency, µM (highest dose often 46.1 µM), inactives show at the highest dose re-replication activation, usual class: activators; SW480 DNA re-replication, Hoechst DNA content imaging, 48 h; hit rate 1.8% among 340,000; further: % of control where 0% means no effect; nearly all actives have a fitted effect of over 55% in size
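Image-based read-out: total Hoechst fluorescence of nuclei (405 nm excitation, 500-530 nm emission), with hits raising the fraction of high-intensity nuclei. SW480 colon cells incubated 48 hr with compounds at 37 C.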
KB-3-1 tox: qHTS assay for MDR1-selective chemotherapeutics: Primary screen using the parental adenocarcinoma cell KB-3-1; hit rate 1.4% among 400,000; Potency, µM (top dose mostly 46.1 µM), most hits filed as cytotoxic; KB-3-1 viability, CellTiter-Glo ATP luminescence, 72 h; further: on the % scale 0 is the no-effect control and ±100 the full control effect; nearly all actives have a fitted effect of over 60% in size
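KB-3-1 cells, DMEM (no phenol red) + 10% FBS; compound by pin transfer, 72 h, 37 °C. Readout: CellTiter-Glo luminescence after 10 min. Data normalized, curve-fitted.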
RGS4 inhibitor: Inhibitors of Regulator of G Protein Signaling (RGS) 4: qHTS; Regulator of G-protein signaling 4 (Homo sapiens), P49798; Transcreener GDP fluorescence polarization, RGS4-accelerated GTP hydrolysis; Potency, µM (highest dose often 114 µM), for the others: top-dose activity change, negative = inhibition, most hits filed as inhibitors; hit rate 0.039% among 390,000; AID 504845, 2011; further: on the % scale 0 is the no-effect control and ±100 the full control effect; nearly all actives have a fitted effect of over 75% in size
Target sequence (P49798 whole entry, looked up): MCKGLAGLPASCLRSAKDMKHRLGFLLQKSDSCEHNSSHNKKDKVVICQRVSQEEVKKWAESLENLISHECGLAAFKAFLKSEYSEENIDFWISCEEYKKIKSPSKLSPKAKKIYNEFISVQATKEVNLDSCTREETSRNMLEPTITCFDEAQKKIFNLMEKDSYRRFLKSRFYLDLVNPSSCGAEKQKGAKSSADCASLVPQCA
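MLSMR compounds (23 nl, pin-transferred) preincubated 10 min at room temperature with a 500nM (2x) first reagent, then RGS4 at 900nM (2x) plus Transcreener GDP mix added; fluorescence polarization (620/688 nm) read before and after 90 min at 30 °C.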
KB-V1 MDR tox: qHTS assay for MDR1-selective chemotherapeutics: Primary screen using the drug-selected MDR subline cells KB-V1; hit rate 3.4% among 400,000; Potency, µM (highest dose often 46.1 µM), usual class: cytotoxic; KB-V1 MDR cells viability, CellTiter-Glo, 72 h; further: on the % scale 0 is the no-effect control and ±100 the full control effect; nearly all actives have a fitted effect of over 60% in size
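In this primary screen, KB-V1 cells overexpressing P-gp are incubated with library compounds (lowest to highest concentration) for 72 h at 37 degrees C before a luminescent ATP viability read.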
MCF10A rereplic: A quantitative high throughput screen for small molecules that induce DNA re-replication in MCF 10a normal breast cells; hit rate 2.9% among 350,000; MCF 10A DNA re-replication, Hoechst nuclear intensity, 48 h; Potency, µM (top dose mostly 46.1 µM), for inactives: top-dose activity, positive = re-replication, hits mostly activators; further: % of control where 0% means no effect; nearly all actives have a fitted effect of over 50% in size
TSG101-PTAP inh: qHTS Assay for Iinhibitors of HIV-1 Budding by Blocking the Interaction of PTAP/TSG101; 340,000 tested, under 10 active; Potency, µM (titrated, usually from 115 µM), for the others: at the highest dose activity change, negative = inhibition, most hits filed as inhibitors; AID 493005, 2010; Tumor susceptibility gene 101 protein (Homo sapiens), Q99816; Fluorescence polarization, FITC-PTAP peptide / Tsg101 binding; active means well fitted inhibition curve with a large enough effect in the main read-out, with a control signal flat, not every such curve was filed as active; inconclusive means small, poorly fitted or top-dose-only effect, or effect the other way, or a change in a side signal; inactive means no such curve, though single readings can be large or run the other way; further: % of control where 0% means no effect
Target sequence (Q99816 whole entry, looked up): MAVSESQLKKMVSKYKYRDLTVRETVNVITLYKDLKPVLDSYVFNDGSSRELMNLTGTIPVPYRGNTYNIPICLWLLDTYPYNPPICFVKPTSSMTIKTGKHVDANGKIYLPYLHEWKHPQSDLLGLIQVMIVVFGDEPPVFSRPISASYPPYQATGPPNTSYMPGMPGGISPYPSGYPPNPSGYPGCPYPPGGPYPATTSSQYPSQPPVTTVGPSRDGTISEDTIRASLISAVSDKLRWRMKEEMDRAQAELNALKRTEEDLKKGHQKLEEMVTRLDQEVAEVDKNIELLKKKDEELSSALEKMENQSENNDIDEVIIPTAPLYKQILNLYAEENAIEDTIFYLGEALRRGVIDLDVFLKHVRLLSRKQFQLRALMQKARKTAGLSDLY
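Compounds were pin-transferred onto Tsg101 binding domain (10 uM final) in HEPES pH 7.5 buffer, then FITC-PTAP peptide was added at 50 nM final. After 20 min at RT, polarization reported peptide displacement across a qHTS concentration series.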
Starred values were filed as active, the others as inactive; [ ] = another dose, or the depositor's remark. Unless noted, the call rests on the fitted dose curve; in most records, active means well fitted curve in the direction sought with a large enough effect; inconclusive means small, poorly fitted or top-dose-only effect, or another doubt; inactive means no such curve, though single readings can be large; an effect the other way counts as inactive or inconclusive. Potency means the concentration at half of the fitted maximal effect.

COc1cc(OC)c(OC)cc1/C=C/c1cc(C(F)(F)F)[nH]c(=O)n1 was read as SW480 rerep 18µM*, KB-3-1 tox inconclusive, RGS4 inhibitor 16%, KB-V1 MDR tox inactive, MCF10A rereplic 23µM* and TSG101-PTAP inh -8%.
`Cc1ccc2nccc(/C=C/c3ccc(N(C)C)cc3)c2c1` gave KB-3-1 tox inconclusive and KB-V1 MDR tox 18µM*.
O=C(CCNC(=O)c1ccc(Br)cc1)NC1CCCCCC1 was read as SW480 rerep -1%, KB-3-1 tox inactive, RGS4 inhibitor 0%, KB-V1 MDR tox 16µM*, MCF10A rereplic 8% and TSG101-PTAP inh -1%.
`O=C(OCCOc1ccccc1)c1cccc(S(=O)(=O)N2CCOCC2)c1` gave SW480 rerep -2%, KB-3-1 tox inactive, RGS4 inhibitor -20%, KB-V1 MDR tox 18µM*, MCF10A rereplic -1% and TSG101-PTAP inh -2%.
Screening O=C(Nc1cccc2nsnc12)c1ccc(-c2cccc(Cl)c2)o1 returned SW480 rerep 3%[9.22 µM], KB-3-1 tox inactive, RGS4 inhibitor inconclusive, KB-V1 MDR tox inactive, MCF10A rereplic 5.8µM* and TSG101-PTAP inh 6%.
Screening Fc1ccc2nc(Nc3nc4c(F)cc(F)cc4s3)sc2c1 returned SW480 rerep 1%, KB-3-1 tox inconclusive, RGS4 inhibitor 10%, KB-V1 MDR tox inconclusive, MCF10A rereplic 15µM* and TSG101-PTAP inh -5%.
Screening CCOC(=O)c1c(N)sc2c(OCC)c(Br)ccc12 returned SW480 rerep 21µM*, KB-3-1 tox inactive, RGS4 inhibitor 12%, KB-V1 MDR tox inactive, MCF10A rereplic inconclusive and TSG101-PTAP inh 0%.
For Cc1c(Cl)cccc1NC(=O)Nc1ccc2snnc2c1 the results were KB-3-1 tox inconclusive, RGS4 inhibitor -3% and KB-V1 MDR tox inconclusive.
Screening Cc1cc(/C=N\NC(=O)CC(=O)NC2CCCCC2)c(C)n1-c1cccc(Cl)c1Cl returned SW480 rerep inconclusive, KB-3-1 tox inconclusive, RGS4 inhibitor -2%, KB-V1 MDR tox 23µM*, MCF10A rereplic inconclusive and TSG101-PTAP inh 5%.
For O=C(O)c1cccs1 the results were KB-3-1 tox inactive and KB-V1 MDR tox inactive.
COc1ccccc1-c1cc2nc(C)c(CCC(=O)NCCc3ccc(SC)cc3)c(C)n2n1 was read as RGS4 inhibitor 18%.
Cc1ccc(-c2nc3c(c(=O)c4ccccc4n3C)c(=O)n2Cc2ccco2)cc1 was read as SW480 rerep 18µM*, KB-3-1 tox inactive, RGS4 inhibitor -10%, KB-V1 MDR tox inactive, MCF10A rereplic 2% and TSG101-PTAP inh -8%.
Cc1ccc(NC(=S)NC(=O)c2ccc(F)cc2)cc1S(=O)(=O)Nc1ccccc1Cl was read as SW480 rerep -2%, KB-3-1 tox 23µM*, RGS4 inhibitor -5%, KB-V1 MDR tox inconclusive, MCF10A rereplic inconclusive and TSG101-PTAP inh -2%.
For CCN(CC)c1ccc(C(=O)N/N=C(\C)c2cccnc2)cc1 the results were SW480 rerep -4%, KB-3-1 tox inactive, RGS4 inhibitor -20%, KB-V1 MDR tox inconclusive, MCF10A rereplic 20% and TSG101-PTAP inh -1%.
Screening Cc1cc(Nc2ccccc2F)n2nc(Cc3ccc(Cl)cc3)nc2n1 returned KB-3-1 tox inactive, RGS4 inhibitor -23% and KB-V1 MDR tox inactive.
`CCCC1=Nc2cc(C(=O)NCC(C)c3ccccc3)ccc2Sc2ccccc21` (stereo not given) gave KB-3-1 tox inconclusive, RGS4 inhibitor 11% and KB-V1 MDR tox inconclusive.
`Cc1ccc2c(c1)cc(C(=O)NCc1ccc(F)cc1)n2C` gave KB-3-1 tox inactive, RGS4 inhibitor 14% and KB-V1 MDR tox inactive.
For COc1ccccc1/C=N/NC(=O)c1ccc(-c2ccccc2)cc1 the results were SW480 rerep 6%, KB-3-1 tox inactive, RGS4 inhibitor -20%[11.4 µM], KB-V1 MDR tox inactive, MCF10A rereplic 18µM* and TSG101-PTAP inh -10%.
For COc1ccc(NC(=O)CN(C)C(=O)Cc2ccc3c(c2)OCCO3)cc1 the results were SW480 rerep 0%, KB-3-1 tox inactive, RGS4 inhibitor 11%, KB-V1 MDR tox inconclusive, MCF10A rereplic 0% and TSG101-PTAP inh 1%.
`COc1cccc(NC(=O)CN2C(=O)CC(c3ccco3)Sc3ccccc32)c1` (stereo not given) gave KB-3-1 tox inconclusive, RGS4 inhibitor 18% and KB-V1 MDR tox inconclusive.
Cc1ccc(S(=O)(=O)c2cc3ccccc3oc2=Nc2ccc3c(c2)OCCO3)cc1 was read as SW480 rerep -3%, KB-3-1 tox inactive, RGS4 inhibitor 23%, KB-V1 MDR tox 10µM*, MCF10A rereplic 2% and TSG101-PTAP inh 0%.
For CCn1cc(C(=O)NCCc2ccc(Cl)cc2)c(=O)c2cc(S(=O)(=O)N(C)C)ccc21 the results were SW480 rerep -20%, KB-3-1 tox inconclusive, RGS4 inhibitor 40%, KB-V1 MDR tox inactive, MCF10A rereplic 16% and TSG101-PTAP inh -6%.
Screening O=C(Cc1ccc(OCCc2ccccc2)cc1)NO returned KB-3-1 tox inactive and KB-V1 MDR tox inconclusive.
For CCN(CC)C(=O)c1sc2nc(N3CCOCC3)c3c(c2c1N)CCCC3 the results were SW480 rerep 4%, KB-3-1 tox inactive, RGS4 inhibitor inconclusive, KB-V1 MDR tox 4.6µM*, MCF10A rereplic inconclusive and TSG101-PTAP inh -5%.

Screens as filed in PubChem.
